Screens as filed in PubChem.
Only some compounds are listed: those with a hit (about 5.7% of all), similar ones and a draw of the others.
PI4K2A block = inhibitors of human PI4K2A | purified PI4K2A, ADP-Glo luminescence, 1 h; stronger effect = lower value | activity change, negative = inhibition, % at 76.9 µM | 420,000 tested, 0.13% active; in the data active = activity change below about -50%; inconclusive = mostly about -30% to -49%
Target sequence (Q9BTU6 whole entry, looked up): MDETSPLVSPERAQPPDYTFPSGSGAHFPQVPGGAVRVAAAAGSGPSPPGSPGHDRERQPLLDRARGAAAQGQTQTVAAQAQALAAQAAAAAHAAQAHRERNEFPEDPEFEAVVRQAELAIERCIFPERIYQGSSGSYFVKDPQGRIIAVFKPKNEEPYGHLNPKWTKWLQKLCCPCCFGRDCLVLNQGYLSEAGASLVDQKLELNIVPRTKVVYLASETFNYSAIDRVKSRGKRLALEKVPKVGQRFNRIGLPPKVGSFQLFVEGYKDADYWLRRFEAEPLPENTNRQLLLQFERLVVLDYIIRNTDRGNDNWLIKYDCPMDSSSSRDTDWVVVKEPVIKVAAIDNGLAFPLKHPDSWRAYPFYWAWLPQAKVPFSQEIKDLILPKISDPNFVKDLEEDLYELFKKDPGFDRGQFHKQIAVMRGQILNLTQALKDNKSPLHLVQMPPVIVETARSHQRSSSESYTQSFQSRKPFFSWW
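In this quantitative HTS, ADP production by PI4K2A was quantified luminescently after 1 h at ambient temperature; 100 microM adenosine served as plate-quality control.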
Nrf2 inh = Nrf2 pathway inhibition; Potency, µM (top dose mostly 46 µM), most hits filed as inhibitors; AID 504444; A549 ARE-Fluc reporter, luciferase luminescence, 18-24 h; 360,000 tested, 2.1% active; note: nearly all actives have a fitted effect of over 60% in size
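Two sequential reads on A549 ARE_Fluc cells exposed to compound for 18-24 h: a CellTiter-Fluor fluorescence read for viability, then a luciferase luminescence read for Nrf2/ARE activity.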
Giardia killer = Giardia lamblia killing | 340,000 tested, 0.15% active | activity change, % at 7.66 µM, hits read low | Giardia lamblia trophozoite viability; in the data active = activity change below about -80%; inconclusive = between about -30% and that limit;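 note: parasites exposed to compound for two days anaerobically before the ATP read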
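Anaerobic 48 hrs incubation at 37 deg C of 100 trophozoites/well with test compounds; ATPLite 1-Step luminescence, 15-30 min RT, reports cellular ATP as viability.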
KB-V1 cytotox = kills drug-selected multidrug resistant KB-V1 cells; Potency, µM (top dose mostly 46.1 µM), most hits filed as cytotoxic; KB-V1 MDR cells viability, CellTiter-Glo, 72 h; AID 1347076; 400,000 tested, 3.4% active; note: nearly all actives have a fitted effect of over 60% in size
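Readout: CellTiter-Glo luminescence, 10 min after addition. Cells: KB-V1 MDR subline, 72 h at 37 degrees C with compound. Analysis: corrected, normalized data fitted to concentration-effect curves.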
KB-3-1 tox = KB-3-1 parental cell cytotoxicity; KB-3-1 viability, CellTiter-Glo ATP luminescence, 72 h; Potency, µM (titrated, usually from 46.1 µM), hits mostly cytotoxic; 400,000 tested, 1.4% active; AID 1347075; note: nearly all actives have a fitted effect of over 60% in size
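Using CellTiter-Glo luminescence, growth of non-resistant KB-3-1 adenocarcinoma cells is assessed 72 h after pin-tool compound addition at 37 °C. Normalized responses across the concentration series yield fitted curves.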
A549 viability = counter-screen for Nrf2 inhibitors: cytotoxicity in A549 cells; Potency, µM (series often up to 46 µM), most hits filed as inhibitors; 390,000 tested, 0.16% active; A549 ARE-Fluc cells, CellTiter-Fluor viability, 18-24 h; AID 504648
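Cytotoxicity counterscreen: CellTiter-Fluor fluorescence was measured in A549 ARE_Fluc cells after 18-24 h of compound exposure in a concentration series. The subsequent BugLite luminescent read reports ARE-luciferase activity.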
Large screens that a line does not name were inactive. Unless noted, calls come from the whole dose curve; as a rule, active = well fitted curve in the direction sought with a large enough effect; inconclusive = small, poorly fitted or top-dose-only effect, or another doubt; inactive = no such curve, though single readings can be large; an effect the other way counts as inactive or inconclusive.

COc1cccc(NC(=O)CCc2nnc3n(CC(C)C)c(=O)c4ccccc4n23)c1	none (no result: Giardia killer, KB-V1 cytotox, KB-3-1 tox)
CN=C1S/C(=C/c2cc(C)n(Cc3ccccc3)c2C)C(=O)N1C	none (no result: Nrf2 inh, Giardia killer, KB-V1 cytotox, KB-3-1 tox, A549 viability)
O=C(NCC(=O)N(CC1CCCO1)C1(C(=O)NC2CCCC2)CCCCC1)c1ccccc1 (centres undefined)	KB-V1 cytotox 15µM
COC(=O)c1ccccc1-c1ccc(/C=N/NC(=O)c2cc3ccccc3o2)o1	KB-V1 cytotox 13µM, KB-3-1 tox inconclusive
CCn1c2ccccc2c2nnc(SCC(=O)Nc3ccccc3OC)nc21	none (no result: Nrf2 inh, Giardia killer, KB-V1 cytotox, KB-3-1 tox)
CC(=O)Nc1c(C)nn(-c2ccccc2)c1N1CCC(C(=O)Nc2cccc(C(F)(F)F)c2)CC1	none (no result: Nrf2 inh, Giardia killer, KB-V1 cytotox, KB-3-1 tox)
CC1CCCC/C1=N/Nc1ccc([N+](=O)[O-])cc1[N+](=O)[O-] (centres undefined)	none
CS(=O)(=O)N1CCC(C(=O)NCC2COc3ccccc3O2)CC1 (centres undefined)	none (no result: Nrf2 inh, Giardia killer, KB-V1 cytotox, KB-3-1 tox, A549 viability)
CN(C)c1ccc(-c2ccnc3c2CC(C)(C(=O)Nc2ccc(Cl)c(C(F)(F)F)c2)O3)cc1 (centres undefined)	KB-V1 cytotox inconclusive, KB-3-1 tox 16µM (no result: Nrf2 inh, Giardia killer, A549 viability)
CC1CCc2nc3sc4c(c3c(N)c2C1)CCCC4 (centres undefined)	KB-V1 cytotox inconclusive, KB-3-1 tox inconclusive
O=C(NC(=S)N1CCN(c2ccc(C(F)(F)F)cc2[N+](=O)[O-])CC1)c1cccs1	KB-V1 cytotox 15µM
COc1cccc2sc(=NC(=O)CS(=O)(=O)c3ccc(F)cc3)n(C)c12	none
O=C(Nc1ccc(OC(F)F)cc1)Nc1cccc(C(F)(F)F)c1	Nrf2 inh 21µM, KB-V1 cytotox 13µM, KB-3-1 tox 8.2µM, A549 viability inconclusive
O=c1c2ccccc2nc(/C=C/c2ccccc2)n1CCCO	KB-V1 cytotox inconclusive
O=C(CSc1nnc(-c2cccnc2)n1-c1ccc(Cl)cc1)c1ccc(F)cc1	none (no result: Nrf2 inh, Giardia killer, KB-V1 cytotox, KB-3-1 tox, A549 viability)
CCN(CC)CCOC(=O)c1ccc(N/C=C(/C#N)c2nc(-c3ccc4c(c3)OCO4)cs2)cc1	Giardia killer -103
COc1ccc(-c2nnc(CSc3ncnc4sc5c(c34)CCC5)o2)cc1OC	KB-V1 cytotox 21µM
CNc1nc(-c2ccccc2)c(-c2ccccc2)s1	Nrf2 inh inconclusive (no result: PI4K2A block, KB-V1 cytotox, KB-3-1 tox)
CC1CCc2cc(F)cc3c(O)c(C(=O)NCC4CCCO4)c(=O)n1c23 (centres undefined)	Nrf2 inh 16.4µM, KB-V1 cytotox inconclusive
C=CCn1c(SCC(=O)N2CCOCC2)nc2sc(CC)cc2c1=O	Nrf2 inh inconclusive, KB-V1 cytotox 4.6µM
CCOc1ccc(S(=O)(=O)NCc2cccn2Cc2cccc(C)c2)cc1	none (no result: Nrf2 inh, Giardia killer)
Cc1ccc(C)c(S(=O)(=O)N2CCN(C(=O)c3sccc3C)CC2)c1	KB-V1 cytotox 9.2µM
COc1cccc(C2CC(c3cccs3)=NN2C(=O)CSc2nc3ccccc3s2)c1OC (centres undefined)	KB-V1 cytotox 11.6µM, KB-3-1 tox inconclusive
COc1ccc(CNC(=O)C2CC(c3ccc(F)cc3)=NO2)cc1 (centres undefined)	none (no result: Nrf2 inh)
CCOC(=O)Cc1csc(NC(=O)CSc2nc(N)c3c(C)c(C)sc3n2)n1	PI4K2A block inconclusive, Nrf2 inh inconclusive, KB-V1 cytotox 8.2µM
Cn1c(=O)c2nc(NCc3ccccc3)cnc2n(C)c1=O	KB-V1 cytotox 18µM
COc1ccccc1CCNC(=O)c1c(N)[nH]c(C(=O)c2ccccc2)c1-c1ccc(Br)cc1	KB-V1 cytotox 14.6µM, KB-3-1 tox inconclusive (no result: Nrf2 inh, Giardia killer, A549 viability)
Cc1nc(N2CCC(C)CC2)c2c(C)c(C(=O)Nc3ccc4c(c3)OCCO4)sc2n1	none
Cc1c(C(=O)N2CCCC2)oc2c1-c1nn(CC(=O)NC(C)c3ccccc3)cc1CC2 (centres undefined)	Nrf2 inh 18µM (no result: Giardia killer, KB-V1 cytotox, KB-3-1 tox)
C=C1C(=O)OC2C1CCC(C)C1C=CC(=O)C12C (centres undefined)	Nrf2 inh inconclusive, KB-V1 cytotox inconclusive, KB-3-1 tox inconclusive
C[C@H](C[C@H](O)[C@H]1OC1(C)C)C1=C2C[C@H](O)C3[C@@]4(C)CCC(=O)C(C)(C)C4CC[C@]3(C)[C@@]2(C)CC1 (some centres undefined)	Nrf2 inh inconclusive, KB-V1 cytotox 3.66µM, KB-3-1 tox inconclusive
COc1ccccc1CNC(=O)c1cc(C2CC2)nc2c1cnn2C(C)C	KB-V1 cytotox 2.9µM
COc1cccc(C(=O)N2c3nc(-c4ccco4)nn3C3(CCCCC3)[C@@H]3CCCC[C@@H]32)c1	none (no result: Giardia killer, KB-V1 cytotox, KB-3-1 tox)
